Hit rate of the full screen: of about 5,500 compounds, about 2,000 (36%) were called active. About 18% were inconclusive and are not listed. No stated cut-off is given here; in the data, active means normalized growth mostly below about 0.91 (no sharp cut-off); inconclusive means no clear call, values can overlap the other calls; inactive means mostly above about 0.92. The list shows a part of the results.
Assay: chemical genetic growth profiling, strain panel (AID 1159580);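 further: tested at 20 µM; growth read once vehicle control cultures reached saturation at 30 °C; 1 = growth at the plate median or of vehicle wells; lower values mean less growth of the strain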
Settings: S. cerevisiae deletion strains, growth OD

Measured: normalized growth

COc1ccc(C(=O)CSC2=NCCc3ccccc32)cc1
inactive: locus YAR019C, strain CDC15, hits give low values 0.975 | locus YBL105C, strain PKC1, hits give low values 0.982 | locus YBR135W, strain CKS1, hits give low values 0.959 | locus YBR136W, strain MEC1, hits give low values 0.978 | locus YBR160W, strain CDC28, hits give low values 0.974 | locus YDL017W, strain CDC7, hits give low values 0.98 | locus YDL028C, strain MPS1, hits give low values 0.97 | locus YDL101C, strain DUN1, hits give low values 0.976 | locus YDL108W, strain KIN28, hits give low values 0.968 | locus YDL132W, strain cdc53, hits give low values 0.974 | locus YDL214C, strain PRR2, hits give low values 0.999 | locus YDR052C, strain DBF4, hits give low values 0.983 | locus YDR054C, strain cdc34, hits give low values 0.978 | locus YDR226W, strain ADK1, hits give low values 0.971 | locus YDR477W, strain SNF1, hits give low values 1 | locus YER123W, strain YCK3, hits give low values 1.02 | locus YER133W, strain GLC7, hits give low values 1.01 | locus YFL009W, strain cdc4, hits give low values 0.968 | locus YFL029C, strain CAK1, hits give low values 0.972 | locus YFR003C, strain YPI1, hits give low values 0.979 | locus YFR019W, strain FAB1, hits give low values 1.04 | locus YFR028C, strain CDC14, hits give low values 0.982 | locus YGR040W, strain KSS1, hits give low values 1 | locus YGR052W, strain FMP48, hits give low values 1.13 | locus YGR092W, strain DBF2, hits give low values 0.984 | locus YHR030C, strain SLT2, hits give low values 1.01 | locus YHR079C, strain IRE1, hits give low values 1 | locus YHR082C, strain KSP1, hits give low values 1.04 | locus YHR205W, strain SCH9, hits give low values 0.938 | locus YIL147C, strain SLN1, hits give low values 0.971 | locus YJL095W, strain BCK1, hits give low values 0.969 | locus YJL128C, strain PBS2, hits give low values 0.951 | locus YJL157C, strain FAR1, hits give low values 0.995 | locus YJR016C, strain ILV3, hits give low values 0.972 | locus YJR066W, strain TOR1 (second series), hits give low values 1 | locus YJR066W, strain TOR1, hits give low values 0.985 | locus YKL048C, strain ELM1, hits give low values 1.03 | locus YKL067W, strain YNK1, hits give low values 0.997 | locus YKL101W, strain HSL1, hits give low values 0.98 | locus YKL193C, strain SDS22, hits give low values 0.966 | locus YKL203C, strain TOR2, hits give low values 1.05 | locus YLR113W, strain HOG1, hits give low values 0.99 | locus YLR133W, strain CKI1, hits give low values 1.01 | locus YLR403W, strain SFP1, hits give low values 1.01 | locus YML070W, strain DAK1, hits give low values 1 | locus YMR001C, strain CDC5, hits give low values 0.962 | locus YMR205C, strain PFK2 (second series), hits give low values 0.998 | locus YMR277W, strain FCP1, hits give low values 0.968 | locus YNL006W, strain LST8, hits give low values 0.969 | locus YNL020C, strain ARK1, hits give low values 1.02 | locus YNL161W, strain CBK1, hits give low values 0.964 | locus YNL183C, strain NPR1, hits give low values 0.977 | locus YNL207W, strain RIO2, hits give low values 0.977 | locus YNL222W, strain SSU72, hits give low values 0.976 | locus YNL307C, strain MCK1 (second series), hits give low values 1.02 | locus YOL078W, strain AVO1, hits give low values 0.966 | locus YOL136C, strain PFK27, hits give low values 1.02 | locus YOR061W, strain CKA2, hits give low values 0.967 | locus YOR119C, strain RIO1, hits give low values 1.07 | locus YOR231W, strain MKK1, hits give low values 0.966 | locus YOR329C, strain SCD5, hits give low values 0.982 | locus YPL031C, strain PHO85, hits give low values 0.997 | locus YPL153C, strain RAD53, hits give low values 1 | locus YPL204W, strain HRR25, hits give low values 1.02 | locus YPL209C, strain IPL1, hits give low values 0.973 | locus YPL256C, strain CLN2, hits give low values 1.07 | locus YPR025C, strain CCL1, hits give low values 0.97 | locus YPR106W, strain ISR1, hits give low values 0.986 | locus YPR111W, strain DBF20, hits give low values 0.97 | strain NNK1, hits give low values 0.995 | strain TSCII, hits give low values 0.964

Reference: PubChem BioAssay AID1159580 (chemical genetic matrix, 2015)
